According to the supplement of paper PMC10338343:
± gives the standard deviation.

Tests used:
[1] = test system: MILI (PIWIL2) piRISC loaded with piRNA #1 (26 nt); experiment: pre-steady-state target cleavage rate (min^-1); guide: piRNA #1 5'p-UGAGGUAGUAGGUUGUAUAGUAUCCA; higher = faster piRNA-guided slicing of the target; conditions: auxiliary factor: 500 nM mouse GTSF1;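 also: 1 nM active piRISC with 0.1 nM target library at 33 °C single turnover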
Procedure, shortened: (§1)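 The pre-steady-state cleavage rate was calculated from a burst-and-steady-state fit. Data came from Cleave-'n-Seq, in which […] transcribed, DNA-blocked target RNA library was mixed with 1 nM active affinity-purified piRISC carrying one synthetic guide, with or without 500 nM GTSF1 partner protein, in HEPES–potassium acetate buffer at 33 °C for 0–8 or 0–960 min. Uncleaved targets were sequenced and normalised to depth and to weakly complementary targets, three trials were pooled, and k3 was capped at 0.0001 min^-1.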

[2] = test system: EfPiwi piRISC loaded with piRNA #1 (26 nt); experiment: pre-steady-state target cleavage rate (min^-1); auxiliary factor: 500 nM Ephydatia muelleri Gtsf1; guide: piRNA #1 5'p-UGAGGUAGUAGGUUGUAUAGUAUCCA; MIWI and MILI are mouse PIWI proteins and EfPiwi is from a freshwater sponge; tags in brackets are library labels; higher = faster piRNA-guided slicing of the target
Procedure, shortened: as §1

Row | Sequence | pre-steady-state target cleavage rate [1] | pre-steady-state target cleavage rate [2]
1 | GGAGUGGAUACUAUACAACCUACUACCUCCA | 0.223 ± 0.011 | 0.274 ± 0.077
2 | GGAGUGGAUACUAUACAACCUACUACCUGCA | 0.109 ± 0.012 | 0.00841 ± 0.0028
3 | GGAGUGGCUACUAUACAACCUACUACCUCA | 0.19 ± 0.012 | 0.0198 ± 0.0079
4 | GGAGACGAUACUAUACAACCUACACCUCA | 0.00588 ± 0.0025 | 0.00474 ± 0.0027
5 | GGAGAGGUACUAUACAACCUACUACCUCA | 0.089 ± 0.0084 | 0.00824 ± 0.0048
6 | GGAGUGGAUACUAUACUACCUACUACCUCA | 0.196 ± 0.0088 | 0.00816 ± 0.0037
7 | GGAGACCUUACUAUACAAGCUACUACCACA | 0.266 ± 0.023 | 0.00275 ± 0.0027
8 | GGAGAGGAUACUUUACAACGUACUACCUCA | 0.018 ± 0.0029 | 0.00409 ± 0.0016
9 | GGAGACCUAUGAGUACAACCUACUACCUCA | 0.00674 ± 0.0022 | 0.00713 ± 0.004
10 | GGAGACCAUACUAUACAACCUACUACCUACA | 0.16 ± 0.018 | 0.00527 ± 0.0031
11 | GGAGACCAUACUAUAGAACCUACUACCUCA | 0.116 ± 0.016 | 0.00367 ± 0.0017
12 | GGAGACCAUACUAUAACAACCUACUACCUCA | 0.133 ± 0.012 | 0.00662 ± 0.0038
13 | GGAGAGCAUACUAUACAACCUACUACGUCA | 0.112 ± 0.017 | 0.00351 ± 0.0025
14 | GGAGAGGAUACUAUAGAAGCUACUACCUCA | 0.0647 ± 0.0095 | 0.00238 ± 0.0021
15 | GGAGACGAUAUAUACAACCUACUACCUCA | 0.154 ± 0.011 | 0.00621 ± 0.0041
16 | GGAGACCAUAGUAUACAACCUACUACCUCA | 0.118 ± 0.012 | 0.022 ± 0.0084
17 | GGAGUGGUUACUAUACAACGUACUACCUCA | 0.0218 ± 0.003 | 0.00485 ± 0.0014
18 | GGAGAGGAAACUAUACUACCUACUACCUCA | 0.239 ± 0.025 | 0.00544 ± 0.0027
19 | GGAGACGAUACUAUACAACCUAGUUCCUCA | 0.00516 ± 0.0038 | 0.00305 ± 0.0018
20 | GGAGACGAUACUAUUCUACCUACUACCUCA | 0.173 ± 0.012 | 0.00416 ± 0.0035
